Records with an inconclusive call do not appear. Where a call stands in place of a potency, no number is given. Calls of active or inactive are those of the source. Calls follow the shape of the dose curve; as a rule, active = well fitted inhibition curve with a large enough effect; inconclusive = small, poorly fitted or top-dose-only effect; inactive = no such curve, though single readings can be large or run the other way.
Potency is read from the fitted curve at half-maximal effect.

The subject of this test is Zika virus NS2B-NS3 protease (linked construct). Put plainly: Primary screen NINDS Rhodamine qHTS for Zika virus inhibitors (AID 1347160). Also: nearly all actives have a fitted effect of over 55% in size. Particulars: purified NS2B-NS3 protease, Rhodamine110 substrate fluorescence; series mostly up to 57.1 µM. In short, it runs like this: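 Single-chain NS2B-NS3 protease, 25 nM, pH 8.0; compounds preincubated 15 min. Activity: Rhodamine110 release from 1.5 microM substrate over 15 min, room temperature, data fitted to 4-parameter Hill.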
For `COc1ccccc1CC(C(=O)O)N(C)C(=O)c1ccccc1` (centres undefined), the Potency result is “inactive”.
Then `CC1(C)CCCC2(C)C(CO)C3CCC2C31` (centres undefined), with “inactive”; and `CC1CCC2C(C)(C)C(O)CCC2(C)C12Cc1c(O)cc3c(c1O2)CN=C3N` (centres undefined), with “inactive”.
For `CC(C)(OC1OC(CO)C(O)C(O)C1O)C1CCC(O)(CO)C2CC(O)C(C)(O)C2C1` (centres undefined) the value was “inactive”.
Consider `C=C1C(O[C@@H]2O[C@H](CO)[C@@H](O)[C@H](O)[C@@H]2O)CC2C(C)(C)C(O)CCC2(C)C1CC/C(C)=C\CO` (some centres undefined), for which the Potency result is “inactive”.
Then `COC(=O)CC[C@@H](C)[C@H]1CC[C@H]2[C@@H]3CC(=O)[C@H]4C[C@H](OC(C)=O)CC[C@]4(C)[C@H]3CC[C@]12C`, with “inactive”.
`COC(=O)c1ccc(O[C@@H]2O[C@H](CO)[C@@H](O)[C@H](O)[C@H]2O)c(OC)c1`: the Potency entry was “inactive”.
Take `CC1CCC2(C)C(CC(O)C(O)C23CO3)C1(C)CCC1=CC(O)OC1=O` (centres undefined): the Potency result is “inactive”.
For the molecule `O=C(/C=C/c1ccc(O)cc1)OCC1=C[C@@H](O)[C@@H]2C=CO[C@@H](O[C@@H]3O[C@H](CO)[C@@H](O)[C@H](O)[C@H]3O)[C@H]12`, the Potency result is “inactive”.
Regarding `C=C1CCC2C(OC(=O)C2(O)COC(C)=O)C2C(=C)C(O)CC12` (centres undefined), the Potency result was “inactive”.
`CC1(C)CCC(C)(C)c2cc([C@@H](O)C(=O)Nc3ccc(C(=O)O)cc3F)ccc21`: the Potency is 14.1 µM (active).
Consider `CC(C)C1(O[C@@H]2O[C@H](CO)[C@@H](O)[C@H](O)[C@H]2O)CC=C(CO)CC1` (some centres undefined), for which the Potency entry was “inactive”.
On to `COc1cc(/C=C/C(=O)OC2CC(C)=C(C(=O)O)/C2=C/CO[C@@H]2O[C@H](CO)[C@@H](O)[C@H](O)[C@H]2O)ccc1O` (some centres undefined), for which the Potency result is “inactive”.
For `CC(C)CC(=O)OC[C@H]1O[C@@](COC(=O)CC(C)C)(O[C@H]2O[C@H](CO)[C@@H](O)[C@H](O)[C@H]2OC(=O)CC(C)C)[C@@H](OC(=O)CC(C)C)[C@@H]1O` the value was “inactive”.
For `CC1=CC(=O)OC(C)(CC(C)(O)C(=O)O)C1` (centres undefined) the value was “inactive”; for `NCCCC[C@H](NC(=O)[C@@H]1Cc2ccccc2CN1C(=O)CCC(=O)c1ccccc1)C(=O)NCC(c1ccccc1)c1ccccc1`, “inactive”; for `N[C@@H](CC(=O)N1CCn2c(nnc2C(F)(F)F)C1)Cc1[nH]nc2c(F)c(F)ccc12`, “inactive”.
For `c1ccc(Nc2nc3c(s2)CCCc2[nH]ncc2-3)nc1` the value was “inactive”.
Regarding `CC(c1c[nH]c2ccccc12)C(O)C(=O)O` (centres undefined), the Potency entry is “inactive”.
Then `C=C(C)[C@@H]1CC[C@](C)(O)[C@@H](OC(=O)c2ccccc2)C1`, with “inactive”.
Then `C=C1CCC2C(C)(C)C(O)CCC2(C)C1CCC(C)CCOC(=O)CCC(=O)O` (centres undefined), with “inactive”; and `CN1C(=O)c2ccccc2NC(=O)[C@]12O[C@@H]2c1cccc(O)c1`, with “inactive”.
Then `CC(=O)OCCC(C)CCC1C(C)(O)CCC2C(C)(C)CCCC21C` (centres undefined), with 11.2 µM (active); and `C1CCN2CC3C[C@@H](CN4CCCC[C@@H]34)[C@H]2C1`, with “inactive”; and `C[C@@H]1C[C@H](O[C@@H]2O[C@H](CO[C@@H]3OC[C@](O)(CO)[C@H]3O)[C@@H](O)[C@H](O)[C@H]2O)CC(C)(C)[C@H]1/C=C/[C@@H](C)O`, with “inactive”.
As to `CC1CCC2(C(=O)OC3OC(CO)C(O)C(O)C3O)CCC3(C(=O)O)C(=CCC4C5(C)CCC(OC6OC(C)C(O)C(O)C6O)C(C)(C)C5CCC43C)C2C1C` (centres undefined), the Potency entry was “inactive”.
For `COC(=O)C1C(c2ccc(O)cc2)C(C(=O)OC)C1c1ccc(O)cc1` (centres undefined) the value was “inactive”; for `CC(=O)OCC1=C[C@H](O)[C@@H]2C(C(=O)O)=CO[C@@H](O[C@@H]3O[C@H](CO)[C@@H](O)[C@H](O)[C@H]3O)[C@H]12`, “inactive”; for `CC(=O)O[C@@H]1[C@H]2[C@@H](OC(=O)c3ccccc3)[C@@H](C)C[C@]2(O)[C@H](OC(C)=O)[C@@]2(C)[C@@H]3CC(C)(C)C(=O)[C@]3(OC(C)=O)C[C@@]12C`, “inactive”.
Take `COc1ccccc1[C@@H]1C2=C(CC(C)(C)CC2=O)Nc2n[nH]c(C(F)(F)F)c21`: the Potency entry was “inactive”.
With `C/C(=C\CO)CC/C=C(\C)C(=O)O[C@H]1[C@H](OC2OC=C(C(=O)O)C3CCC(C)(O)C23)O[C@H](CO)[C@@H](O)[C@@H]1O` (some centres undefined), the Potency result was “inactive”.
As for `COc1cc2c(cc1O)C1(OC)Cc3ccc4c(c3C1N(C)CC2)OCO4` (centres undefined), the Potency entry was “inactive”.
Then `C[C@@H]1O[C@@H](O[C@H]2[C@H](O)[C@@H](C(=O)O)O[C@@H](O[C@H]3CC[C@@]4(C)C(CC[C@]5(C)C4CC=C4C6CC(C)(C)CC[C@]6(C(=O)O)CC[C@]45C)C3(C)C)[C@@H]2O[C@@H]2O[C@H](CO)[C@@H](O)[C@H](O)[C@H]2O)[C@H](O)[C@H](O)[C@H]1O` (some centres undefined), with “inactive”; and `CC(=O)O[C@@]1(C)C[C@@H](O)[C@]2(O)C=CO[C@@H](O[C@@H]3O[C@H](CO)[C@@H](O)[C@H](O)[C@H]3O)[C@@H]21`, with “inactive”.
For `C[C@]12C=CC(=O)C=C1CC[C@@H]1[C@@H]2[C@@H](O)C[C@@]2(C)[C@H]1CC[C@]2(O)C(=O)COC(=O)CCC(=O)O` the value was “inactive”.
Then `CCC(C)/C=C(C)/C=C/C1=CC2=C(Cl)C(=O)C(C)(OC(C)=O)C(=O)C2=CN1C1CCCCN(C(CCC(N)=O)C(=O)O)C1=O` (centres undefined), with “inactive”; and `CCOC(=O)N1CCC(NCCNC(=O)c2ccccc2C)CC1`, with “inactive”; and `COC(=O)C[C@@H]1C(C(=O)O)=CO[C@@H](O[C@@H]2O[C@H](CO)[C@@H](O)[C@H](O)[C@H]2O)/C1=C\COC(=O)/C=C\c1ccccc1`, with “inactive”.
As to `CC(=O)O[C@H]1[C@H](Oc2ccccc2COC(=O)C2(O)C=CCCC2=O)O[C@H](CO)[C@@H](O)[C@@H]1O` (some centres undefined), the Potency result was “inactive”.

Source of the values: PubChem BioAssay (NCATS).
